This passage reports Potency results from PubChem BioAssay (NCATS).

Assay [1] addresses Glutathione peroxidase 1 (Homo sapiens) (UniProt P07203). The assay can be described thus: Primary qHTS Assay for Inhibitors of Recombinant Selenoprotein Glutathione Peroxidase 1 (GPX1) (AID 1845191). Note: nearly all actives have a fitted effect of over 65% in size. The conditions noted are these: recombinant GPX1, GR-coupled NADPH fluorescence, 15 min; series mostly up to 48.8 µM. In outline:
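Recombinant GPX1 (10 nM final) was preincubated with compound for 30 min at room temperature, then reacted with 1 mM GSH, 0.5 mM CHP, 0.5 mM NADPH and 100 nM glutathione reductase; NADPH fluorescence (340/450 nm) was read at 0 and 15 min.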

In assay [2] the target is Phospholipid hydroperoxide glutathione peroxidase GPX4 (Homo sapiens) (UniProt P36969). Briefly: Primary qHTS Assay for Inhibitors of Recombinant Selenoprotein Glutathione Peroxidase 4 (GPX4) (AID 1845192). Note: nearly all actives have a fitted effect of over 65% in size. The conditions noted are these: recombinant GPX4, GR-coupled NADPH fluorescence, 15 min; series mostly up to 50 µM. The method in brief: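 GR-coupled readout: 100 nM GR, 1 mM GSH, 0.5 mM NADPH; NADPH fluorescence (ex 340/em 450 nm) read at t=0 and after 15 min RT. GPX4 200 nM, preincubated 30 min with compound; substrate 0.5 mM CHP.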

In assay [3] the target is Luciferin 4-monooxygenase (Photinus pyralis) (UniProt P08659). Briefly: Primary firefly luciferase (FLuc) qHTS assay for identification of artifact compounds. (AID 1845220). Note: nearly all actives have a fitted effect of over 60% in size. The conditions noted are these: purified firefly luciferase, luminescence, 5 min; series mostly up to 54.1 µM. The method in brief:
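In this counter-screen for luciferase artifacts, test compounds met substrate (10 uM each luciferin and ATP) before 10 nM enzyme started the reaction. Light output was measured 5 min later.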

The nature of assay [4]: Primary fluorescence-based thiol-reactive (MSTI) qHTS assay for identification of artifact compounds. (AID 1845221). Note: nearly all actives have a fitted effect of over 65% in size. Note: potency is the fitted concentration of half-maximal effect. The conditions noted are these: MSTI thiol-reactivity probe, 1 h; series mostly up to 53.8 µM. The method in brief: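 qHTS titration of compound; 4 uM MSTI, PBS pH 7.4, 2% DMSO; 1 h RT, dark; fluorescence 525/598 nm; normalized to Acetyl-MSTI and MSTI; 4-parameter Hill fit.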

The subject of assay [5] is Nanoluciferase (engineered Oplophorus gracilirostris luciferase). Briefly: Primary Nanoluciferase (NLuc) qHTS assay for identification of artifact compounds. (AID 1845222).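 Note: NLuc secreted into diluted conditioned medium of S16 cells.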 The conditions noted are these: NLuc-conditioned medium, Nano-Glo luminescence, 5 min; series mostly up to 54.1 µM. The method in brief: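 Using secreted nanoluciferase in S16 culture medium (0.22 um filtered, 1:55 dilution), compounds were preincubated 15 min at RT. Signal was generated with Nano-Glo reagent (1:100) over 5 min.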

Results filed as inconclusive are left out. The source made the active and inactive calls. Calls come from the whole dose curve; as a rule, active = well fitted curve in the direction sought with a large enough effect; inconclusive = small, poorly fitted or top-dose-only effect, or another doubt; inactive = no such curve, though single readings can be large; an effect the other way counts as inactive or inconclusive.

Chain of Phospholipid hydroperoxide glutathione peroxidase GPX4 (Homo sapiens) (P36969 whole entry, looked up): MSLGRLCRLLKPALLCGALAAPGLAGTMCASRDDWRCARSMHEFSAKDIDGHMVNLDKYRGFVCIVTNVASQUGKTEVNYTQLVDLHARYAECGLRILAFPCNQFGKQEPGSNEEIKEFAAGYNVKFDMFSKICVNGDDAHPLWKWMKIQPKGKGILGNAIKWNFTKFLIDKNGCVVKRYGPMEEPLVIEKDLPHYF
Chain of Glutathione peroxidase 1 (Homo sapiens) (P07203 whole entry, looked up): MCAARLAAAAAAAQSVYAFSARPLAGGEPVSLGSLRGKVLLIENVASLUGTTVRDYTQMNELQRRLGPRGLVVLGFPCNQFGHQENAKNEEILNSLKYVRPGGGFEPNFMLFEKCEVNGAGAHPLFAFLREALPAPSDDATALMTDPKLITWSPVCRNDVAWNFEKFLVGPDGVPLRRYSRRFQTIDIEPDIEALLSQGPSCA

As to `C=CC(=O)N1CC(N2CCN(C(=O)CNc3cc(C4CC4)c(Cl)cc3O)CC2)C1`, the Potency entry in assay [1], in assay [2], in assay [3] and in assay [5] was “inactive” in each case. For the same compound, in assay [4], the Potency is 2.67 µM (active).
For `Cc1cccc(CC(=O)N2CCc3c2ccc(-c2cn(C)c4ncnc(N)c24)c3F)n1`, the Potency entry in assay [1], in assay [2], in assay [3], in assay [4] and in assay [5] was “inactive” in each case.
Regarding `CCn1c(-c2nonc2N)nc2c(C#CC(C)(C)O)ncc(OCC3CCCNC3)c21` (stereo not given), the Potency result in assay [1], in assay [2], in assay [3], in assay [4] and in assay [5] was “inactive” throughout.
In the case of `CNC(=O)COC(=O)N1CCC(CCc2ccc(Cl)cc2)CC1`, the Potency entry in assay [1], in assay [2], in assay [3], in assay [4] and in assay [5] was “inactive” each time.
In the case of `CC(C)(O)C1CC(=O)C2(C)C(CCC3(C)C(c4ccoc4)OC(=O)C4OC432)C12CCC(=O)OC2` (stereo not given), the Potency entry in assay [1], in assay [2], in assay [3], in assay [4] and in assay [5] was “inactive” throughout.
Regarding `CC(=O)Nc1cccc(Nc2ncnc(N3CCC(OCc4ccc(OC(F)(F)F)cc4)CC3)n2)c1C`, the Potency entry in assay [1], in assay [2], in assay [3], in assay [4] and in assay [5] was “inactive” throughout.
Turning to `COc1ccc(NC(=O)C2C[C@H](C)CC[C@H]2C(C)C)cc1` (stereo not given in full), the Potency entry in assay [1], in assay [2], in assay [3], in assay [4] and in assay [5] was “inactive” in each case.
Regarding `Nc1nccc(-c2c(-c3ccc(F)cc3)ncn2C2CCCCC2)n1`, the Potency result in assay [1], in assay [2], in assay [3], in assay [4] and in assay [5] was “inactive” in each case.
Turning to `COc1ccc(-c2csc(NC(=O)[C@H]3CCCCN3S(=O)(=O)c3ccc(C)cc3)n2)cc1`, the Potency entry in assay [1], in assay [2], in assay [3], in assay [4] and in assay [5] was “inactive” throughout.
Turning to `FC(F)(F)c1ccccc1-c1cc(C(F)(F)F)c2nc(C3=NOC4(CCCCC4)C3)[nH]c2c1`, the Potency entry in assay [1], in assay [2], in assay [3], in assay [4] and in assay [5] was “inactive” each time.
With `N#Cc1cc(CN2CCC(Nc3ncnc4sc(Cl)cc34)CC2)ccc1F`, the Potency result in assay [1], in assay [2], in assay [3], in assay [4] and in assay [5] was “inactive” throughout.
As for `C=C1C(=O)OC2CC3(C)C(O)C(=O)C=C(C)C3CC12` (stereo not given), the Potency entry in assay [1], in assay [2], in assay [3] and in assay [5] was “inactive” throughout. Also, in assay [4], the Potency is 2.67 µM (active).
With `Cn1c(SCC(=O)N2CCC[C@H]2C(=O)Nc2ccccc2-c2ccccc2)nc2ccccc21`, the Potency result in assay [1], in assay [2], in assay [3], in assay [4] and in assay [5] was “inactive” each time.
For `Cn1nc(C(C)(C)C)cc1C(=O)N[C@@H](Cc1cccc(Cl)c1)C(=O)NCC#N`, the Potency result in assay [1], in assay [2], in assay [3], in assay [4] and in assay [5] was “inactive” throughout.
`COC(=O)C(Cc1ccc(OCCn2c(=O)sc3cc(C(=O)c4ccccc4)ccc32)cc1)C(=O)OC`: the Potency entry in assay [1], in assay [2], in assay [3], in assay [4] and in assay [5] was “inactive” in each case.
In the case of `Fc1ccc(-c2nc(-c3ccccc3F)[nH]c2-c2ccncc2)cc1`, the Potency result in assay [1], in assay [2], in assay [3], in assay [4] and in assay [5] was “inactive” in each case.
Consider `CCn1c(=O)c(-c2ccc(Cl)cc2Cl)cc2cnc(Nc3ccc(N4CCNCC4)c(F)c3)nc21`, for which the Potency entry in assay [1], in assay [2], in assay [3], in assay [4] and in assay [5] was “inactive” throughout.
As for `COc1cc(C(C)=O)c(OC)c2c1OC(C)(C)C=C2`, the Potency entry in assay [1], in assay [2], in assay [3], in assay [4] and in assay [5] was “inactive” throughout.
Consider `O=C(NCCCCCCCCNC(=O)C(Cl)Cl)C(Cl)Cl`, for which the Potency entry in assay [1], in assay [2], in assay [3], in assay [4] and in assay [5] was “inactive” each time.
